Shown are actives, neighbours in structure and some others; about 7.3% of the full set was active somewhere.
FLuc modulator = qHTS profiling assay for firefly luciferase inhibitor/activator using purifed enzyme and Km concentrations of substrates (counterscreen for miR-21 project); Luciferin 4-monooxygenase (Photinus pyralis), P08659; purified FLuc, Km substrates, luminescence inhibition; Potency, µM (highest dose often 57.5 µM), actives largely listed as inhibitors; 6.9% of 360,000 active; AID 588342, 2011; note: nearly all actives have a fitted effect of over 55% in size
Target sequence (P08659 whole entry, looked up): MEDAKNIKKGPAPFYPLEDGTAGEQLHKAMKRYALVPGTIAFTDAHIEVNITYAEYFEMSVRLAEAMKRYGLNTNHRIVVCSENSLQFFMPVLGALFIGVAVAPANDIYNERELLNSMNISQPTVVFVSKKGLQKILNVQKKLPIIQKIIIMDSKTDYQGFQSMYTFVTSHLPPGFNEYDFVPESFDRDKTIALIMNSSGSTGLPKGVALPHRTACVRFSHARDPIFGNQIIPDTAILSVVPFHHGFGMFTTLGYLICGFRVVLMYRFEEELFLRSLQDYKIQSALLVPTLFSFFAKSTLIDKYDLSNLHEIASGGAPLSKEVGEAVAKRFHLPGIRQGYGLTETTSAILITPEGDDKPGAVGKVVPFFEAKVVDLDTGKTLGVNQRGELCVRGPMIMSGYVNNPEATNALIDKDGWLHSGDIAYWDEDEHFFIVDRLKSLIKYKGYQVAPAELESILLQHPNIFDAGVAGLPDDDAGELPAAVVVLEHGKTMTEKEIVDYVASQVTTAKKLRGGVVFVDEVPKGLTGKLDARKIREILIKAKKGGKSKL
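Purified P. pyralis luciferase (10nM final) with 10uM D-luciferin and 10uM ATP (Km levels) in 50mM Tris acetate pH 7.5, 10mM Mg acetate, 0.01% Tween-20, 0.05% BSA; qHTS 6-point titration, ~60 µM downward; luminescence read.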
NPC1 prom act = qHTS Assay for NPC1 Promoter Activators; Huh7 NPC1 promoter luciferase reporter, 24 h; Potency, µM (series often up to 9.22 µM), actives largely listed as activators; 2.4% of 320,000 active; AID 485313, 2010; note: nearly all actives have a fitted effect of over 60% in size
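Stably transfected Huh7 (NPC1 promoter→luciferase), 1500 cells/well in Opti-MEM + 10% FBS, 2 h settle, then compound 24 h at 37 °C. Luminescence after 10 min with Amplite reagent.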
ELG1 genotox = qHTS screen for small molecules that induce genotoxicity in human embryonic kidney (HEK293T) cells expressing luciferase-tagged ELG1; Potency, µM (series often up to 46 µM), most hits filed as activators; HEK293T ELG1-luciferase reporter, luminescence, 16 h; AID 504466, 2011; 1.3% of 330,000 active; note: nearly all actives have a fitted effect of over 60% in size
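16 hr compound incubation (37 °C, 5% CO2) of HEK293T cells carrying luciferase-tagged ELG1; luciferase then measured by ONE-Glo luminescence after 30 min at RT.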
KinaseGlo FLuc = Counterscreen for Luciferase (Kinase-Glo TM) Inhibition; Kinase-Glo luciferase, ATP luminescence, 8 min; Potency, µM (titrated, usually from 38.3 µM), usual class: inhibitors; 0.28% of 200,000 active; AID 1379, 2008; note: nearly all actives have a fitted effect of over 60% in size
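Inhibition of Kinase-Glo luciferase light generation was assessed at 10 uM ATP in pH 7.2 imidazole buffer, with luminescence measured after eight minutes at ambient temperature.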
Rab9 prom act = qHTS Assay for Rab9 Promoter Activators; Huh7 Rab9 promoter-luciferase reporter, luminescence, 24 h; Potency, µM (highest dose often 9.22 µM), actives largely listed as activators; 2.8% of 320,000 active; AID 485297, 2010; note: nearly all actives have a fitted effect of over 60% in size
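Huh7 reporter line, Rab9 promoter upstream of luciferase. Compound exposure 24 h at 37 °C in reduced-serum medium with 10% FBS. Read-out: luminescence.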
SMN2 splice up = qHTS Assay for Enhancers of SMN2 Splice Variant Expression; Potency, µM (series often up to 46.1 µM), actives largely listed as activators; 2.8% of 210,000 active; HEK293 SMN2-luciferase splicing reporter, luminescence, 30-36 h; note: nearly all actives have a fitted effect of over 55% in size
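HEK293 cells carry an SMN2 minigene-luciferase reporter in which exon 7 inclusion puts luciferase in frame. Cells were seeded at 2000 cells/well, attached for 10-12 hours, then exposed to compounds for 30-36 hours at 37C before ONE-Glo luminescence.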
A number is an active result; [ ] = remark or other dose. Calls come from the whole dose curve; as a rule, active = well fitted curve in the direction sought with a large enough effect; inconclusive = small, poorly fitted or top-dose-only effect, or another doubt; inactive = no such curve, though single readings can be large; an effect the other way counts as inactive or inconclusive.

Results for Cc1ccc(CCNC(=O)CCCn2c(=O)c3ccccc3n(Cc3ccccc3C#N)c2=O)cc1 ?
FLuc modulator: inactive; SMN2 splice up: inactive

How did CCOc1cc(C(=O)N=c2sccn2C)ccc1OC(F)F do in these assays?
FLuc modulator: inactive; NPC1 prom act: inactive; ELG1 genotox: inactive; Rab9 prom act: inconclusive

Results for COc1cc(C(=O)Nc2ccc3ccccc3c2)cc(OC)c1OC ?
FLuc modulator: 19µM; NPC1 prom act: inactive; ELG1 genotox: inconclusive; Rab9 prom act: inactive

Results for COc1ccccc1NC(=O)c1cc2ccccc2nc1C ?
FLuc modulator: inactive; NPC1 prom act: inactive; ELG1 genotox: inactive; KinaseGlo FLuc: inactive; Rab9 prom act: inactive; SMN2 splice up: inactive

What do the screens show for `O=[N+]([O-])c1cccc(/C=N/Nc2ccccn2)c1`?
FLuc modulator: 3.01µM; NPC1 prom act: inconclusive; ELG1 genotox: inconclusive; KinaseGlo FLuc: inactive; Rab9 prom act: 3.98µM; SMN2 splice up: 11.2µM

What do the screens show for `CCOc1ccc(S(=O)(=O)NCCC(=O)Nc2cccc(C(=O)OC)c2)cc1`?
FLuc modulator: inactive; NPC1 prom act: inactive; ELG1 genotox: inactive; Rab9 prom act: 3.2µM

Results for COCc1cc(C)nc2sc(C(=O)Nc3cccc(OC)c3)c(N)c12 ?
FLuc modulator: 8.5µM; NPC1 prom act: 2.2µM; ELG1 genotox: inconclusive; Rab9 prom act: 3.2µM

What do the screens show for `FC(F)(F)c1nc2ccccc2nc1N/N=C\c1ccccc1`?
FLuc modulator: 15µM; NPC1 prom act: inactive; ELG1 genotox: inactive; KinaseGlo FLuc: inactive; Rab9 prom act: inactive; SMN2 splice up: inactive

Results for COc1ccc(/C=C2\SC(=O)N(CCc3nnc(N)s3)C2=O)cc1 ?
FLuc modulator: 1.9µM; NPC1 prom act: 2.51µM; ELG1 genotox: inconclusive; Rab9 prom act: 1µM

Results for Cc1cc(C)n2nc(CCc3ccccc3)nc2n1 ?
FLuc modulator: inactive; NPC1 prom act: inactive; ELG1 genotox: inactive; KinaseGlo FLuc: inactive; Rab9 prom act: inactive; SMN2 splice up: inactive

What do the screens show for `COc1ccc(C(=O)c2ccc(OC)c(N)c2)cc1N`?
FLuc modulator: inconclusive; NPC1 prom act: inactive; ELG1 genotox: 18µM; KinaseGlo FLuc: inactive; Rab9 prom act: inactive; SMN2 splice up: inactive

Results for COc1ccc(-c2cc(OC)c3ccccc3n2)cc1 ?
FLuc modulator: 19µM; NPC1 prom act: inactive; ELG1 genotox: inactive; KinaseGlo FLuc: inactive; Rab9 prom act: inactive; SMN2 splice up: inactive

How did O=C(Nc1cccc(/C=C/c2ccccn2)c1)c1cc(Cl)ccn1 do in these assays?
FLuc modulator: 19µM; NPC1 prom act: inconclusive; ELG1 genotox: inconclusive; Rab9 prom act: 2.8µM

What do the screens show for `CC(=O)c1cnc(-c2cccc(Cl)c2)s1`?
FLuc modulator: inactive; NPC1 prom act: inconclusive; ELG1 genotox: inconclusive; KinaseGlo FLuc: inactive; Rab9 prom act: inconclusive; SMN2 splice up: inconclusive

How did C=CCc1ccc(OCc2ccc(C(=O)OC)o2)c(OC)c1 do in these assays?
FLuc modulator: 7.6µM; NPC1 prom act: inconclusive; ELG1 genotox: 10µM; KinaseGlo FLuc: inactive; Rab9 prom act: 0.5µM; SMN2 splice up: inconclusive

Results for COc1c(C(=O)NNC(=O)c2ccccc2)csc1Br ?
FLuc modulator: 10.7µM; NPC1 prom act: inconclusive; ELG1 genotox: inconclusive; Rab9 prom act: 2.82µM

What do the screens show for `CCOC(=O)N1CCN(c2ccc(C(C)=O)cc2F)CC1`?
FLuc modulator: inactive; NPC1 prom act: inactive; ELG1 genotox: inactive; KinaseGlo FLuc: inactive; Rab9 prom act: inactive; SMN2 splice up: inactive

How did Cc1ccc(S(=O)(=O)N(C)CC(=O)NCC(c2ccco2)N(C)C)cc1 (centres undefined) do in these assays?
FLuc modulator: inactive; NPC1 prom act: inactive; ELG1 genotox: inactive; Rab9 prom act: inactive

Results for CN(C(=O)C1CCC(=O)N(Cc2cccc(F)c2)C1)C1CCCCC1 (centres undefined) ?
FLuc modulator: 17µM; NPC1 prom act: 3.2µM; ELG1 genotox: inconclusive; Rab9 prom act: 2.5µM

Results for CC[n+]1c(P(=O)([O-])c2ccccc2)[nH]c2ccccc21 ?
FLuc modulator: inactive; NPC1 prom act: inactive; ELG1 genotox: inactive; KinaseGlo FLuc: inactive; Rab9 prom act: inactive; SMN2 splice up: inactive

How did CC(=O)c1ccc(NC(=O)COc2ccccc2C(=O)Nc2ccc(C)cn2)cc1 do in these assays?
FLuc modulator: inactive; NPC1 prom act: inactive; ELG1 genotox: inactive; KinaseGlo FLuc: inactive; Rab9 prom act: inactive; SMN2 splice up: inactive

How did O=C1c2nc3cc(-c4ccco4)[nH]n3c(=O)c2CN1Cc1ccccc1 do in these assays?
FLuc modulator: inconclusive; NPC1 prom act: inactive; ELG1 genotox: inactive; Rab9 prom act: inactive

What do the screens show for `COc1ccc(C2CC(=O)C3=C(C2)Nc2ccccc2NC3c2coc3ccccc3c2=O)cc1OC` (centres undefined)?
FLuc modulator: inactive; NPC1 prom act: inactive; ELG1 genotox: inactive; KinaseGlo FLuc: inactive; Rab9 prom act: inactive; SMN2 splice up: inactive

Results for CCC(C)NC(=O)C1c2ccccc2C(=O)N1Cc1cc(OC)ccc1OC (centres undefined) ?
FLuc modulator: inactive; NPC1 prom act: inactive; ELG1 genotox: inactive; KinaseGlo FLuc: inactive; Rab9 prom act: inactive; SMN2 splice up: inactive

Results for COc1ccc(C(=O)Nn2cnc3ccccc3c2=O)c(OC)c1 ?
FLuc modulator: inconclusive; NPC1 prom act: 2.24µM; ELG1 genotox: inconclusive; KinaseGlo FLuc: inactive; Rab9 prom act: 2.51µM; SMN2 splice up: 14.1µM

What do the screens show for `Cc1cc(C(=O)COc2ccc3ccc(=O)oc3c2)c(C)n1C`?
FLuc modulator: inconclusive; NPC1 prom act: inactive; ELG1 genotox: inactive; KinaseGlo FLuc: inactive; Rab9 prom act: inactive; SMN2 splice up: inactive

Results for O=[N+]([O-])c1cccc(-c2ccc(SCc3ccccn3)nn2)c1 ?
FLuc modulator: 27µM; NPC1 prom act: inconclusive; ELG1 genotox: inconclusive; KinaseGlo FLuc: inactive; Rab9 prom act: 4µM; SMN2 splice up: inconclusive

Results for Nc1c(-c2ccccc2)cnn1-c1cccc(Cl)c1 ?
FLuc modulator: 3.38µM; NPC1 prom act: 1.12µM; ELG1 genotox: inconclusive; Rab9 prom act: 1.41µM

How did CCN(CC)S(=O)(=O)c1ccc(N2CCOCC2)c(NC(=O)c2cccc3ccccc23)c1 do in these assays?
FLuc modulator: inactive; NPC1 prom act: inactive; ELG1 genotox: inactive; KinaseGlo FLuc: inactive; Rab9 prom act: inactive; SMN2 splice up: inactive[1.84 µM]

What do the screens show for `O=C(Nc1ccc(F)cc1F)c1cccc(C(=O)Nc2ccc(F)cc2F)n1`?
FLuc modulator: inactive; NPC1 prom act: inactive; ELG1 genotox: 18µM; Rab9 prom act: inactive

How did Cn1c2c(c(=O)[nH]c1=O)C(c1ccc(O)cc1)C1=C(N2)c2ccccc2C1=O (centres undefined) do in these assays?
FLuc modulator: 17µM; NPC1 prom act: inactive; ELG1 genotox: inactive; KinaseGlo FLuc: inactive; Rab9 prom act: inactive; SMN2 splice up: inactive
